# Test results as given in paper PMC8384837, “Expanding the binding specificity for RNA recognition by a PUF domain”.
# Tests used:
# Test in all cases: yeast three-hybrid, YBZ-1, SC-Leu-His + 0.5 mM 3-AT, 4 days
# Conditions in all cases: tags: N-Gal4 AD-HA kept; label: inside an RPR1-promoter hybrid RNA with tandem MS2 sites; ssRNA
# PUM1 PUF domain R4-TNQ = PUM1 PUF domain R4-TNQ (Homo sapiens, UniProt Q14671 828-1176, N971T;H972N)
# Procedure, shortened: (§1)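 The interaction score is the log change in how often each variant appears, from input to selection. Frequencies came from PCR-amplified, Illumina-sequenced repeat regions of Pumilio-1 PUF domain libraries grown in strain YBZ-1 (LexA–MS2 coat fusion, HIS3 reporter) alongside matching RNA elements. Input plates were SC-Leu and selection plates were SC-Leu-His + 0.5 mM 3-AT, each for four days, and the log2 calculation used a pseudocount of 1 where a variant was absent.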
# PUM1 PUF domain R4-HRG = PUM1 PUF domain R4-HRG (Homo sapiens, UniProt Q14671 828-1176, N971H;H972R;Q975G)
# Procedure, shortened: as §1
# PUM1 PUF domain R8-KYT = PUM1 PUF domain R8-KYT (Homo sapiens, UniProt Q14671 828-1176, N1122K;Q1126T)
# Procedure, shortened: as §1
# PUM1 PUF domain R8-KRN = PUM1 PUF domain R8-KRN (Homo sapiens, UniProt Q14671 828-1176, N1122K;Y1123R;Q1126N)
# Procedure, shortened: as §1
# PUM1 PUF domain R5-PGY = PUM1 PUF domain R5-PGY (Homo sapiens, UniProt Q14671 828-1176, C1007P;R1008G;Q1011Y)
# Procedure, shortened: as §1
# PUM1 PUF domain R6-VFA = molecular target: T1, PUM1 PUF domain R6-VFA (Homo sapiens, UniProt Q14671 828-1176, N1043V;Y1044F;Q1047A)
# T1 sequence: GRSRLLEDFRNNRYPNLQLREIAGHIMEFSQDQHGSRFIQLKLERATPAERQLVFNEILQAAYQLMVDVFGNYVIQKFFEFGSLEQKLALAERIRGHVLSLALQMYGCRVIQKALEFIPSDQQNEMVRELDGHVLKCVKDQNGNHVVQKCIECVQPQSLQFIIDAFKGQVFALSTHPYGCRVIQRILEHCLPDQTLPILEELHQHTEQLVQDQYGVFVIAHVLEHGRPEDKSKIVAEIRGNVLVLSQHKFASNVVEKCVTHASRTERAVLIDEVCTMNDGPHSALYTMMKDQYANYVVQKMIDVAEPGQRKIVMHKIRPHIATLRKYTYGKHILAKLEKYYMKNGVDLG
# Procedure, shortened: as §1
# PUM1 PUF domain R8-RNR = PUM1 PUF domain R8-RNR (Homo sapiens, UniProt Q14671 828-1176, N1122R;Y1123N;Q1126R)
# Procedure, shortened: as §1
# PUM1 PUF domain R8-RFG = PUM1 PUF domain R8-RFG (Homo sapiens, UniProt Q14671 828-1176, N1122R;Y1123F;Q1126G)
# Procedure, shortened: as §1
# PUM1 PUF domain R8-THR = PUM1 PUF domain R8-THR (Homo sapiens, UniProt Q14671 828-1176, N1122T;Y1123H;Q1126R)
# Procedure, shortened: as §1
# PUM1 PUF domain R4-NNW = PUM1 PUF domain R4-NNW (Homo sapiens, UniProt Q14671 828-1176, H972N;Q975W)
# Procedure, shortened: as §1
# PUM1 PUF domain R3-AKE = PUM1 PUF domain R3-AKE (Homo sapiens, UniProt Q14671 828-1176, C935A;R936K;Q939E)
# Procedure, shortened: as §1
# PUM1 PUF domain R3-RIS = PUM1 PUF domain R3-RIS (Homo sapiens, UniProt Q14671 828-1176, C935R;R936I;Q939S)
# Procedure, shortened: as §1
# PUM1 PUF domain R5-RSC = PUM1 PUF domain R5-RSC (Homo sapiens, UniProt Q14671 828-1176, C1007R;R1008S;Q1011C)
# Procedure, shortened: as §1
# PUM1 PUF domain R5-DHA = PUM1 PUF domain R5-DHA (Homo sapiens, UniProt Q14671 828-1176, C1007D;R1008H;Q1011A)
# Procedure, shortened: as §1
# PUM1 PUF domain R5-SER = PUM1 PUF domain R5-SER (Homo sapiens, UniProt Q14671 828-1176, C1007S;R1008E;Q1011R)
# Procedure, shortened: as §1
# PUM1 PUF domain R5-AKR = PUM1 PUF domain R5-AKR (Homo sapiens, UniProt Q14671 828-1176, C1007A;R1008K;Q1011R)
# Procedure, shortened: as §1
# PUM1 PUF domain R8-PFW = PUM1 PUF domain R8-PFW (Homo sapiens, UniProt Q14671 828-1176, N1122P;Y1123F;Q1126W)
# Procedure, shortened: as §1
# PUM1 PUF domain R1-HMR = PUM1 PUF domain R1-HMR (Homo sapiens, UniProt Q14671 828-1176, S863H;R864M;Q867R)
# Procedure, shortened: as §1
# PUM1 PUF domain R5-DFT = PUM1 PUF domain R5-DFT (Homo sapiens, UniProt Q14671 828-1176, C1007D;R1008F;Q1011T)
# Procedure, shortened: as §1
# PUM1 PUF domain R5-SVS = PUM1 PUF domain R5-SVS (Homo sapiens, UniProt Q14671 828-1176, C1007S;R1008V;Q1011S)
# Procedure, shortened: as §1
sequence,measurement,setting,value
GGCUAGAACUAGUGGAUCCCCCGGCGCCCGGCGGCUCGAGCCCGGGUAAGUGUAUAUAGUCUGCAUGCCGCCGGGCGCCAUGCCUGCAGGUCGACUCUAGAAAACAUG,binding signal,PUM1 PUF domain R4-TNQ,4.92 log2 enrichment (interaction score)
same,binding signal,PUM1 PUF domain R4-HRG,2.71 log2 enrichment (interaction score)
GGCUAGAACUAGUGGAUCCCCCGGCGCCCGGCGGCUCGAGCCCGGGUAAGUGUAAAUAGUCUGCAUGCCGCCGGGCGCCAUGCCUGCAGGUCGACUCUAGAAAACAUG,binding signal,PUM1 PUF domain R8-KYT,2.68 log2 enrichment (interaction score)
same,binding signal,PUM1 PUF domain R8-KRN,2.98 log2 enrichment (interaction score)
same,binding signal,PUM1 PUF domain R5-PGY,4.47 log2 enrichment (interaction score)
same,binding signal,PUM1 PUF domain R6-VFA,2.89 log2 enrichment (interaction score)
same,binding signal,PUM1 PUF domain R4-HRG,3.06 log2 enrichment (interaction score)
same,binding signal,PUM1 PUF domain R8-RNR,0.57 log2 enrichment (interaction score)
same,binding signal,PUM1 PUF domain R8-RFG,4.85 log2 enrichment (interaction score)
same,binding signal,PUM1 PUF domain R8-THR,2.7 log2 enrichment (interaction score)
GGCUAGAACUAGUGGAUCCCCCGGCGCCCGGCGGCUCGAGCCCGGGUAAGUGUACAUAGUCUGCAUGCCGCCGGGCGCCAUGCCUGCAGGUCGACUCUAGAAAACAUG,binding signal,PUM1 PUF domain R4-HRG,2.09 log2 enrichment (interaction score)
same,binding signal,PUM1 PUF domain R4-NNW,4.15 log2 enrichment (interaction score)
GGCUAGAACUAGUGGAUCCCCCGGCGCCCGGCGGCUCGAGCCCGGGUAAGUGUAAGUAGUCUGCAUGCCGCCGGGCGCCAUGCCUGCAGGUCGACUCUAGAAAACAUG,binding signal,PUM1 PUF domain R3-AKE,2.98 log2 enrichment (interaction score)
same,binding signal,PUM1 PUF domain R3-RIS,3.17 log2 enrichment (interaction score)
GGCUAGAACUAGUGGAUCCCCCGGCGCCCGGCGGCUCGAGCCCGGGUAAGUGUAAUUAGUCUGCAUGCCGCCGGGCGCCAUGCCUGCAGGUCGACUCUAGAAAACAUG,binding signal,PUM1 PUF domain R3-RIS,3.36 log2 enrichment (interaction score)
GGCUAGAACUAGUGGAUCCCCCGGCGCCCGGCGGCUCGAGCCCGGGUAAGUGUUAAUAGUCUGCAUGCCGCCGGGCGCCAUGCCUGCAGGUCGACUCUAGAAAACAUG,binding signal,PUM1 PUF domain R5-RSC,3.18 log2 enrichment (interaction score)
same,binding signal,PUM1 PUF domain R5-DHA,4.01 log2 enrichment (interaction score)
GGCUAGAACUAGUGGAUCCCCCGGCGCCCGGCGGCUCGAGCCCGGGUAAGUGUCAAUAGUCUGCAUGCCGCCGGGCGCCAUGCCUGCAGGUCGACUCUAGAAAACAUG,binding signal,PUM1 PUF domain R5-SER,3.79 log2 enrichment (interaction score)
same,binding signal,PUM1 PUF domain R5-RSC,3.02 log2 enrichment (interaction score)
same,binding signal,PUM1 PUF domain R5-AKR,5.56 log2 enrichment (interaction score)
GGCUAGAACUAGUGGAUCCCCCGGCGCCCGGCGGCUCGAGCCCGGGUAAGCGUAAAUAGUCUGCAUGCCGCCGGGCGCCAUGCCUGCAGGUCGACUCUAGAAAACAUG,binding signal,PUM1 PUF domain R8-KYT,2.81 log2 enrichment (interaction score)
same,binding signal,PUM1 PUF domain R8-RNR,2.37 log2 enrichment (interaction score)
same,binding signal,PUM1 PUF domain R8-RFG,6.69 log2 enrichment (interaction score)
same,binding signal,PUM1 PUF domain R8-PFW,3.6 log2 enrichment (interaction score)
same,binding signal,PUM1 PUF domain R8-THR,3.22 log2 enrichment (interaction score)
GGCUAGAACUAGUGGAUCCCCCGGCGCCCGGCGGCUCGAGCCCGGGUAAGUGUAAAUCGUCUGCAUGCCGCCGGGCGCCAUGCCUGCAGGUCGACUCUAGAAAACAUG,binding signal,PUM1 PUF domain R1-HMR,3.35 log2 enrichment (interaction score)
GGCUAGAACUAGUGGAUCCCCCGGCGCCCGGCGGCUCGAGCCCGGGUAAGUGUGAAUAGUCUGCAUGCCGCCGGGCGCCAUGCCUGCAGGUCGACUCUAGAAAACAUG,binding signal,PUM1 PUF domain R5-DFT,3.29 log2 enrichment (interaction score)
same,binding signal,PUM1 PUF domain R5-SVS,3.48 log2 enrichment (interaction score)
same,binding signal,PUM1 PUF domain R5-DHA,2.38 log2 enrichment (interaction score)
GGCUAGAACUAGUGGAUCCCCCGGCGCCCGGCGGCUCGAGCCCGGGUAAGUGAAAAUAGUCUGCAUGCCGCCGGGCGCCAUGCCUGCAGGUCGACUCUAGAAAACAUG,binding signal,PUM1 PUF domain R6-VFA,6.94 log2 enrichment (interaction score)
